Compound activity from PubChem.
GSTO1 inh = GSTO1 inhibition, counter-screen for RBBP9 inhibitors; P78417; recombinant GSTO1, activity-based probe fluorescence polarization; inhibition, % at 5.96 µM; hit rate 1.1% among 300,000; AID 1974;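 active = inhibition above the campaign mean inhibition plus 3 SD, cut at about 35% in these data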;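 note: 0% = GSTO1-1 with DMSO and 100% = wells lacking GSTO1-1 enzyme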
Fam108B inh = blocks mouse Fam108B hydrolase in RBBP9 counter-screen; inhibition, % at 9.51 µM; AID 1947; recombinant Fam108B, FP-Rh probe fluorescence polarization; hit rate 0.33% among 300,000;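 active = inhibition above the screen mean inhibition plus 3 SD, computed separately per campaign, cut at about 18% in these data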;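 note: inhibitors lower polarization as less probe binds the enzyme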
LYPLA1 counter = blocks human lysophospholipase 1, a PME1 counter-screen; O75608; recombinant LYPLA1, FP-Rh probe fluorescence polarization; inhibition, % at 5.9 µM; hit rate 0.16% among 320,000; AID 2174;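 active = inhibition above the mean of all tested compounds plus 3 SD, set per campaign, cut at about 14% in these data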;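 note: inhibitors block serine hydrolase probe labeling of LYPLA1 so polarization falls; 0% = enzyme with DMSO and 100% = wells lacking LYPLA1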
PAD4 inh = inhibitors of human PAD4; recombinant PAD4, RCA probe fluorescence polarization; hit rate 0.41% among 330,000; inhibition, % at 6.36 µM; AID 485272;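 active = percent inhibition above a cutoff equal to the mean of all tested compounds plus 3 SD, cut at about 15% in these data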;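 note: 0% = PAD4 with RCA probe and DMSO and 100% = probe without PAD4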
Target sequence (Q9UM07 whole entry, looked up): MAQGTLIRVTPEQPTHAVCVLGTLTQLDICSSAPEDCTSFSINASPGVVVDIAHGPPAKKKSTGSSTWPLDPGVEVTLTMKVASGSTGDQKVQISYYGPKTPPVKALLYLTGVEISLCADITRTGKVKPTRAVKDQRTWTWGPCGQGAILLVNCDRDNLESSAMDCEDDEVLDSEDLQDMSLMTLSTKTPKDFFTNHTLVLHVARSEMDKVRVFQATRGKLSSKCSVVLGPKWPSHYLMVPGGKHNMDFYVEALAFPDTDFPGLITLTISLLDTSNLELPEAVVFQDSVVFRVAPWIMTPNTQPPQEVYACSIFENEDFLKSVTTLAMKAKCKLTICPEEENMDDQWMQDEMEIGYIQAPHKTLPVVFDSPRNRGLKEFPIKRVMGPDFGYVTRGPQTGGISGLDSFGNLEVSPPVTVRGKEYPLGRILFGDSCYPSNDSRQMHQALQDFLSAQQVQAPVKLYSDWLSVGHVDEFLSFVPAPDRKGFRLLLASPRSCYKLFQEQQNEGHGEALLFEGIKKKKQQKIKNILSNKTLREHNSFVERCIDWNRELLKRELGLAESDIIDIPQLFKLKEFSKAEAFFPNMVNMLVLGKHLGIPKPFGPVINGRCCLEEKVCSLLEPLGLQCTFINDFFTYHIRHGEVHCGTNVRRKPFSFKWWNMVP
LYPLA2 inh = LYPLA2 (human) inhibition in PME1 counter-screen | O95372 | recombinant LYPLA2, FP-Rh probe fluorescence polarization | inhibition, % at 5.9 µM | hit rate 0.38% among 320,000 | AID 2177;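 active = inhibition above the screen-wide mean plus 3 SD, limit set per campaign, cut at about 26% in these data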;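 note: 0% = LYPLA2 with DMSO and 100% = wells lacking LYPLA2 enzyme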
PME-1 primary = blocks human protein phosphatase methylesterase 1; Q9Y570; recombinant PME-1, FP-Rh probe fluorescence polarization; inhibition, % at 5.9 µM; hit rate 0.53% among 320,000;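 active = inhibition above the campaign mean of all compounds plus 3 SD, cut at about 26% in these data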;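 note: competitive labeling of PME-1 active site by serine hydrolase directed probe; 0% = PME-1 with DMSO and 100% = wells lacking PME-1 enzyme; inhibitors block probe labeling so polarization falls and inhibition rises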
PAD4 FP conf = PAD4 (human) inhibition, confirmed; shares compounds with PAD4 inh; recombinant PAD4, RCA probe fluorescence polarization; inhibition, % at 6.36 µM; hit rate 28% among 1,200; AID 488796;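 active = mean inhibition across replicates above the hit cutoff set by the earlier primary screen, cut at about 15% in these data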;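 note: inhibitors block active-site labeling by the probe so polarization falls; 0% = PAD4 with probe and DMSO and 100% = probe without PAD4 enzyme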
* = called active by the depositor; / = no result shown. Shown are actives, neighbours in structure and some others; about 1.8% of the full set was active somewhere.

SMILES | GSTO1 inh | Fam108B inh | LYPLA1 counter | PAD4 inh | LYPLA2 inh | PME-1 primary | PAD4 FP conf
C[CH2][Hg][S]c1ccccc1C(=O)O | 19.4 | -4.3 | 1.3 | 37.7* | 3.9 | -9.7 | 50.1*
c1ccc2c3c(ccc2c1)OCC1CONC31 (centres undefined) | 5.2 | -5.8 | -4.8 | -8.6 | -7.6 | 4.4 | /
C[N+](C)(N)CCOC(=O)C(O)(c1ccccc1)C1CCCCC1 (centres undefined) | 3.2 | 2.5 | -0.7 | 1.1 | -0.3 | 0.3 | /
CN(C)C(=O)Oc1ccc(OCc2n(C)c3ccccc3[n+]2C)cc1 | -2.3 | 2.2 | 3.8 | -1.0 | 1.4 | -3.8 | /
COc1ccccc1/C=N/N=C(/N)N[N+](=O)[O-] | 1.1 | 2.4 | -1.3 | 15.6* | 2.1 | -3.9 | 5.4
